What all share (test): DAPPL (digital affinity profiling via proximity ligation, sequencing); 10 mM Tris-HCl pH 7.5, 50 mM NaCl, 1 mM DTT, 4% glycerol, room temperature, 30 min; GST-TFs on glutathione beads, 16-mer random dsDNA library, 0.1% formaldehyde crosslink after washing; high values mean tight binding
One test addresses T1, FEV (Homo sapiens, UniProt Q99581 1-238).
T1 sequence: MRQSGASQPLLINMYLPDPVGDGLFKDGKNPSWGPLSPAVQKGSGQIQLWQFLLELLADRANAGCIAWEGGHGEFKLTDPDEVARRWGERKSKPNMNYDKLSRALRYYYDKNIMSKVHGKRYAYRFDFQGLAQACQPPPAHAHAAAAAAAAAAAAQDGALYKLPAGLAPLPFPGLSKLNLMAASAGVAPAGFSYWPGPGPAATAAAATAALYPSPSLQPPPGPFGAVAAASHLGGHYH
The following applies: protein: recombinant; tags: N-terminal GST; dsDNA, one strand shown. Put shortly: (§1)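 Beads coated with glutathione captured GST-fused human transcription factors that had been expressed in yeast, and the factors were then given DNA barcodes and pooled with a tag-only sample. The pools were incubated with 200 nmole of a random double-stranded 16-mer DNA library in Tris/NaCl/DTT/glycerol buffer for 30 min at room temperature, washed, crosslinked with 0.1% formaldehyde and proximity-ligated with BsaI/T4 ligase at 37 °C for 1 h. PCR amplification and Illumina NextSeq500 sequencing came last. Binding signal is each hexamer's read frequency for a factor divided by its frequency for the tag-only sample.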

The next test has as its target ETV5 (Homo sapiens, UniProt P41161 1-510). The following applies: protein: recombinant; tags: N-terminal GST; dsDNA, one strand shown. The method, boiled down: as §1
The target of another test is HSF1 (Homo sapiens, UniProt Q00613 1-529). The following applies: protein: recombinant; tags: N-terminal GST; chain copies: 3; dsDNA, one strand shown. The method, boiled down: as §1
For another test, the target named is T2, SPIC (Homo sapiens, UniProt Q8N5J4 1-248).
T2 sequence: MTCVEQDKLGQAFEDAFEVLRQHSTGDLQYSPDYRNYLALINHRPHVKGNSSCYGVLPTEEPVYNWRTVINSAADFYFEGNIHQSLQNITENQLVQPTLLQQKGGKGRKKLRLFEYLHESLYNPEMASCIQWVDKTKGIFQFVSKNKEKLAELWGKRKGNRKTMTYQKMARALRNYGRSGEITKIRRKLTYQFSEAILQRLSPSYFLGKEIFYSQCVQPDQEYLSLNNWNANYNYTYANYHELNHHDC
The following applies: protein: recombinant; tags: N-terminal GST; dsDNA, one strand shown. The method, boiled down: as §1

The target of a further test is ELF4 (Homo sapiens, UniProt Q99607 1-663). The following applies: protein: recombinant; tags: N-terminal GST; dsDNA, one strand shown. The method, boiled down: as §1
Another test has as its target T3, ELK4 (Homo sapiens, UniProt P28324-2 1-405).
T3 sequence: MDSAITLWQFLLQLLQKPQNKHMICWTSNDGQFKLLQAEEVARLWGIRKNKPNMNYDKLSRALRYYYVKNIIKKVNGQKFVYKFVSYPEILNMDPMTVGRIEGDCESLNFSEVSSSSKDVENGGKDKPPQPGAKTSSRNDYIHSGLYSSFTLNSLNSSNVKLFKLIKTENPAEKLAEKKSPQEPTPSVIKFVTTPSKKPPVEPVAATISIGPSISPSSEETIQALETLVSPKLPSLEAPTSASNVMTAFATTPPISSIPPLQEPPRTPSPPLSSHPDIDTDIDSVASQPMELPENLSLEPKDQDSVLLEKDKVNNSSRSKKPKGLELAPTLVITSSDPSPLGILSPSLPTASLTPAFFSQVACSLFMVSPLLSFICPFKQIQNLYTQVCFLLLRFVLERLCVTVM
The following applies: protein: recombinant; tags: N-terminal GST; dsDNA, one strand shown. The method, boiled down:
as §1

A further test has as its target T4, ETV2 (Homo sapiens, UniProt O00321 1-342).
T4 sequence: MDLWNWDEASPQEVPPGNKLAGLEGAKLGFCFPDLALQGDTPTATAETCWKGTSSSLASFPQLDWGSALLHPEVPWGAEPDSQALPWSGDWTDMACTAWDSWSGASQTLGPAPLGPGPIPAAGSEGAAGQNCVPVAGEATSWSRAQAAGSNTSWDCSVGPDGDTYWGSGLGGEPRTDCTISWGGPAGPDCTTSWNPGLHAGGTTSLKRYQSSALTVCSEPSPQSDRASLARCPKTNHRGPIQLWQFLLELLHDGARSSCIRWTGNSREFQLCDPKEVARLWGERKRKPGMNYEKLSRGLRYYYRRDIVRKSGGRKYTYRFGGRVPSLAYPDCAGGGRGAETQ
The following applies: protein: recombinant; tags: N-terminal GST; dsDNA, one strand shown. The method, boiled down:
as §1

The target in the next test is T5, ELF3 (Homo sapiens, UniProt P78545 1-371).
T5 sequence: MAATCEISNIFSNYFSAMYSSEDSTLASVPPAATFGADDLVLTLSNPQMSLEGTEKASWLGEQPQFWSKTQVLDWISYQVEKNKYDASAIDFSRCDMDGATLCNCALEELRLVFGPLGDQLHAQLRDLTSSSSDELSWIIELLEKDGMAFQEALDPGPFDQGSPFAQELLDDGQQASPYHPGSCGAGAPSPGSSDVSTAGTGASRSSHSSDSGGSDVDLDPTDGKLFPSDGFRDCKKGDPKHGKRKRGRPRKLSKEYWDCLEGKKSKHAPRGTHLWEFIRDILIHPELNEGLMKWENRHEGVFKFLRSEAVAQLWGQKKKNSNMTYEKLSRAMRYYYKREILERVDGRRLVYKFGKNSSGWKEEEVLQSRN
The following applies: protein: recombinant; tags: N-terminal GST; dsDNA, one strand shown. The method, boiled down:
as §1

The target of the next test is CRX (Homo sapiens, UniProt O43186 1-299). The following applies: protein: recombinant; tags: N-terminal GST; dsDNA, one strand shown. Put shortly: as §1
A further test deals with ETV1 (Homo sapiens, UniProt P50549 1-477). The following applies: protein: recombinant; tags: N-terminal GST; dsDNA, one strand shown. Put shortly:
as §1

The target of a further test is T6, ERF (Homo sapiens, UniProt P50548 1-548).
T6 sequence: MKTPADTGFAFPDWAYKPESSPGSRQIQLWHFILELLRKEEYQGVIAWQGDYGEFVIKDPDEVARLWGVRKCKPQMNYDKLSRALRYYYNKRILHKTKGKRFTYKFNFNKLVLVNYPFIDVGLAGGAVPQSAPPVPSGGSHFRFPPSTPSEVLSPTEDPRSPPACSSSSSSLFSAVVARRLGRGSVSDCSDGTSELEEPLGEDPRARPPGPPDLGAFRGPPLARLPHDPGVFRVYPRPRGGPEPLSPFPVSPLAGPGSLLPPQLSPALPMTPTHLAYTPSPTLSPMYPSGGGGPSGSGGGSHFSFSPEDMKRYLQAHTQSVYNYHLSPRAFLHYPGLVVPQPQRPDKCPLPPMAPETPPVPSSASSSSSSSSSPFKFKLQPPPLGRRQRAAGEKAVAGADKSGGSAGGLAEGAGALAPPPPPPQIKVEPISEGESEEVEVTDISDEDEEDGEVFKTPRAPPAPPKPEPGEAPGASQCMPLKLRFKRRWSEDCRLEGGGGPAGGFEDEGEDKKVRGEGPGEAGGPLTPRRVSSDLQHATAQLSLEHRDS
The following applies: protein: recombinant; tags: N-terminal GST; dsDNA, one strand shown. The method, boiled down:
as §1

A further test deals with T7, ETV3L (Homo sapiens, UniProt Q6ZN32 1-361).
T7 sequence: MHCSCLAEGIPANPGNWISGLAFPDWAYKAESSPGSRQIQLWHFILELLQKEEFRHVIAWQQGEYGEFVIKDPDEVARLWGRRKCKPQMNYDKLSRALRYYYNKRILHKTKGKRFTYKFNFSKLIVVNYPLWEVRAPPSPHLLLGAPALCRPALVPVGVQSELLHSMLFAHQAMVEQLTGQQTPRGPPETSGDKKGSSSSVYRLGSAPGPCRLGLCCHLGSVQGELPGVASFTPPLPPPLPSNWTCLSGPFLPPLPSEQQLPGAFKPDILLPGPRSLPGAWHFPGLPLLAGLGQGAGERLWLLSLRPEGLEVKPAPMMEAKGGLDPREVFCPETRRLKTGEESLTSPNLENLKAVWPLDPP
The following applies: protein: recombinant; tags: N-terminal GST; dsDNA, one strand shown. Put shortly:
as §1

Another test addresses T8, ETS2 (Homo sapiens, UniProt P15036 1-469).
T8 sequence: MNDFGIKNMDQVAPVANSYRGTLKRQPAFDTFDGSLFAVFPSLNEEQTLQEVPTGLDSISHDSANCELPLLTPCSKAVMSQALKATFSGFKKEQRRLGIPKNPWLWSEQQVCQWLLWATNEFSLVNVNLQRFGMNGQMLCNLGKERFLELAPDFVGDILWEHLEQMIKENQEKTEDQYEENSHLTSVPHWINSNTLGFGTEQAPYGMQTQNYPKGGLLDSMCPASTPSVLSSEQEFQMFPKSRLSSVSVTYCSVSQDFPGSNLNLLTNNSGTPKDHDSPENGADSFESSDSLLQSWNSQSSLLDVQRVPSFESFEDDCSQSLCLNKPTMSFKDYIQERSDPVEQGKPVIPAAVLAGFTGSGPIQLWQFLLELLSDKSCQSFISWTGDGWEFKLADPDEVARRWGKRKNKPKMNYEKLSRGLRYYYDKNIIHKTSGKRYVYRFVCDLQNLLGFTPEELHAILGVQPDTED
The following applies: protein: recombinant; tags: N-terminal GST; dsDNA, one strand shown. Put shortly:
as §1

A further test has as its target T9, SPDEF (Homo sapiens, UniProt O95238 1-335).
T9 sequence: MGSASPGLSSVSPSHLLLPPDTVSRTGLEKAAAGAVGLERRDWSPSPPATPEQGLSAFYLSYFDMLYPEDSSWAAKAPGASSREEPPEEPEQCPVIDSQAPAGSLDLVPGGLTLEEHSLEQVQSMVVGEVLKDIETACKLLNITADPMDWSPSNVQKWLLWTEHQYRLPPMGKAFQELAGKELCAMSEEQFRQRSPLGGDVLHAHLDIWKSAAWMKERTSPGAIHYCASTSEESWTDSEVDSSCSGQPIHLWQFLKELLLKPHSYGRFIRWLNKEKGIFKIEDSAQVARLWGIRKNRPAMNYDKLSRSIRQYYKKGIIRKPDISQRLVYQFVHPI
The following applies: protein: recombinant; tags: N-terminal GST; dsDNA, one strand shown. Put shortly:
as §1

The target in the next test is T10, ETV7 (Homo sapiens, UniProt Q9Y603 1-341).
T10 sequence: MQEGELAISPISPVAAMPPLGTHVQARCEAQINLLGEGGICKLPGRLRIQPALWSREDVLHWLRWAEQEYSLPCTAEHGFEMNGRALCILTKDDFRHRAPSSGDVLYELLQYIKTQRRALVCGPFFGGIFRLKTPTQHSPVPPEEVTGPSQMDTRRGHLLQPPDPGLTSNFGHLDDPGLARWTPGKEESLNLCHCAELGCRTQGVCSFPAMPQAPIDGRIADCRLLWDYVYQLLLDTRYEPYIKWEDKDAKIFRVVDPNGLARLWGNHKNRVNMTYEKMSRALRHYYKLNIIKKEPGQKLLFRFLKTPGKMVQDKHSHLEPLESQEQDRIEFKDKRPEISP
The following applies: protein: recombinant; tags: N-terminal GST; dsDNA, one strand shown. Put shortly: as §1

The target in the next test is T11, ELF5 (Homo sapiens, UniProt Q9UKW6-2 1-255).
T11 sequence: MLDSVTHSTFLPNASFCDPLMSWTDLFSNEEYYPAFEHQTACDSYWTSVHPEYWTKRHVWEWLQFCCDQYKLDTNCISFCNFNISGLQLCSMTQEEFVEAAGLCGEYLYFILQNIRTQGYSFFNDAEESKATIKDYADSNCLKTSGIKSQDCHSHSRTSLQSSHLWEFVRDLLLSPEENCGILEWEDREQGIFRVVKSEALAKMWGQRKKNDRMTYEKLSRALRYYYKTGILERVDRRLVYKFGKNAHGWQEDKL
The following applies: protein: recombinant; tags: N-terminal GST; dsDNA, one strand shown. The method, boiled down: as §1

A further test deals with T12, ETV3 (Homo sapiens, UniProt P41162-2 1-143).
T12 sequence: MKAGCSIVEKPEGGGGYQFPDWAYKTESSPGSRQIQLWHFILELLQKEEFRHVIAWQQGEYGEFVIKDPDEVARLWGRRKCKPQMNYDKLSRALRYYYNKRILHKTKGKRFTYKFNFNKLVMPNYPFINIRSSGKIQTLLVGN
The following applies: protein: recombinant; tags: N-terminal GST; dsDNA, one strand shown. Put shortly:
as §1

Another test has as its target ETV6 (Homo sapiens, UniProt P41212 1-452). The following applies: protein: recombinant; tags: N-terminal GST; dsDNA, one strand shown. The method, boiled down: as §1

ETV1, sequence (P50549 whole entry): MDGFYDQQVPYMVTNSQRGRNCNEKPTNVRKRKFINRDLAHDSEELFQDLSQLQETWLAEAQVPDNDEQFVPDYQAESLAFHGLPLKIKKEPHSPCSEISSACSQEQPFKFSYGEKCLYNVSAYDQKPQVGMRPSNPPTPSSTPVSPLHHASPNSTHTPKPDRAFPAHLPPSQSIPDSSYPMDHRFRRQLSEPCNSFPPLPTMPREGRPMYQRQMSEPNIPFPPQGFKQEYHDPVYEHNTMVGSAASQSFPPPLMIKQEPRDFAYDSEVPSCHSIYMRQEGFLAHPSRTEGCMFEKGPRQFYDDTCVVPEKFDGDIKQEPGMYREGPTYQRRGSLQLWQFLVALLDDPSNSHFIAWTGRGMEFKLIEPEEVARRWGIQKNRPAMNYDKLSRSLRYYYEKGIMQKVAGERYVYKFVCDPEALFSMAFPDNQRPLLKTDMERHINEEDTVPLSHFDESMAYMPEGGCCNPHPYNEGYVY
CRX, sequence (O43186 whole entry): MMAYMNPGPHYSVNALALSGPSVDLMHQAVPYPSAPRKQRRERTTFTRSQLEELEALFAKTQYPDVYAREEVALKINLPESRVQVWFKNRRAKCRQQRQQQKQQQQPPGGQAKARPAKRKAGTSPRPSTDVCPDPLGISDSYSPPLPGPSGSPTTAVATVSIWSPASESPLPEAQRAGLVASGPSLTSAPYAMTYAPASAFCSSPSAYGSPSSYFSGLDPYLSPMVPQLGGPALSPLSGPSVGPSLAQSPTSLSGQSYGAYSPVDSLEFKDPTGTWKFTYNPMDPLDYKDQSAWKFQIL
HSF1, sequence (Q00613 whole entry): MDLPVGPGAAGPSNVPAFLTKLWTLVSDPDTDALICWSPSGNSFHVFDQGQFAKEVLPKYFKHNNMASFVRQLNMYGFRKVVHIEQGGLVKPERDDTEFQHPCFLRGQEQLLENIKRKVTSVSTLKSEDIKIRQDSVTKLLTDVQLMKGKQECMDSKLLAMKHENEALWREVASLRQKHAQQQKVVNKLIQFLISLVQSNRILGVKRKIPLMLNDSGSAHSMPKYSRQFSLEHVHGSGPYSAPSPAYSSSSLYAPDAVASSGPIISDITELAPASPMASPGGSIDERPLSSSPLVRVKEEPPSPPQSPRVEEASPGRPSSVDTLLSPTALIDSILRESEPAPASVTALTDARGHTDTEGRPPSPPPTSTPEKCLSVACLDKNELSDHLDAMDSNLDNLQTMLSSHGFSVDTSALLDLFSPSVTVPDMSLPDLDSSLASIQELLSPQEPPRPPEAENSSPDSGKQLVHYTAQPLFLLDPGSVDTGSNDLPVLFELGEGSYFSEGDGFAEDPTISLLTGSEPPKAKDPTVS
ETV5, sequence (P41161 whole entry): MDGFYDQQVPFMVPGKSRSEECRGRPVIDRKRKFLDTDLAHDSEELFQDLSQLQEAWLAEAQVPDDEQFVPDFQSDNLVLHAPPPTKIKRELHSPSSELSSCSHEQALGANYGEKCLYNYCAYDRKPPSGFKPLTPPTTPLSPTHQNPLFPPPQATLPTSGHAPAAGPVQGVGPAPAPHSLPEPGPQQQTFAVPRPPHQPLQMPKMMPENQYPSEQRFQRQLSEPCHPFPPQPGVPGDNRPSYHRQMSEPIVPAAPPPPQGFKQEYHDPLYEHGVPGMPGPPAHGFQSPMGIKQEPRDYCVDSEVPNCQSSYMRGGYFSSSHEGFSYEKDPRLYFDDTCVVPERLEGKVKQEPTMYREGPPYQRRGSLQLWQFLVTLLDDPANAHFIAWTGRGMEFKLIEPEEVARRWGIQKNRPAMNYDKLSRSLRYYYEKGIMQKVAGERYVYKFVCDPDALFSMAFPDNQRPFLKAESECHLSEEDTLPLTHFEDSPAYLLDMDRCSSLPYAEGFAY
ETV6, sequence (P41212 whole entry): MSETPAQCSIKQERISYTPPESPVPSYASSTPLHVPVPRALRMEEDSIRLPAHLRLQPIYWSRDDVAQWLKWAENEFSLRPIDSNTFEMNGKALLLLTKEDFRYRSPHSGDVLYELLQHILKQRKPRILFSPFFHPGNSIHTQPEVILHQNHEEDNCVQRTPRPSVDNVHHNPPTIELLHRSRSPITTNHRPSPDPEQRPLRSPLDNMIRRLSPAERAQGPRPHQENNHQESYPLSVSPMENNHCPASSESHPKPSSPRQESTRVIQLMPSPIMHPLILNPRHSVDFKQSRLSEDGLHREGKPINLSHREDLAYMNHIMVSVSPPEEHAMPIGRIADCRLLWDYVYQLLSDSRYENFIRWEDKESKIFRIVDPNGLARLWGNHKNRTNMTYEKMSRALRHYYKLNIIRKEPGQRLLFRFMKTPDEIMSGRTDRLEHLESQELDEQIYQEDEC
ELF4, sequence (Q99607 whole entry): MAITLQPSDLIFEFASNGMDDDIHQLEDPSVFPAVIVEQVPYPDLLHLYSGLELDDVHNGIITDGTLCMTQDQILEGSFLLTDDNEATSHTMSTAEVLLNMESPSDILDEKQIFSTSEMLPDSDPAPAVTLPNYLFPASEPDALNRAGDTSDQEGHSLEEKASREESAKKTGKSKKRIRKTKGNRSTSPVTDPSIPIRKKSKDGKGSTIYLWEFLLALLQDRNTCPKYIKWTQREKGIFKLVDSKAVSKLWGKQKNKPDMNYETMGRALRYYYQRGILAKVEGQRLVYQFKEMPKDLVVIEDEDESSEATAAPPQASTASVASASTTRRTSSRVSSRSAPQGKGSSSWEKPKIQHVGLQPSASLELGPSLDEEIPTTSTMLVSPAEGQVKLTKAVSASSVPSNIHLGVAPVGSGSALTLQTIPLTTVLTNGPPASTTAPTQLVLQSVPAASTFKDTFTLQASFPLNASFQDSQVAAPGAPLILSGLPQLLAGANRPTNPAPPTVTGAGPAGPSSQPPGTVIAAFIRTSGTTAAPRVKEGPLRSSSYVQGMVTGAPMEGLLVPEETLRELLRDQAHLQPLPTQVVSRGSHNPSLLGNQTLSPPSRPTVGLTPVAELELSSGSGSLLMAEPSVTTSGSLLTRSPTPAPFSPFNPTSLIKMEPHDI

As to CCTATC, the binding signal in the test with FEV was 1.16 fold enrichment (6-mer frequency, TF over GST control); with ETV5 it was 1.14 fold enrichment (6-mer frequency, TF over GST control); with HSF1 it was 1.06 fold enrichment (6-mer frequency, TF over GST control); with SPIC, 1.1 fold enrichment (6-mer frequency, TF over GST control); in the test with ELF4, 1.16 fold enrichment (6-mer frequency, TF over GST control); with ELK4, 1.14 fold enrichment (6-mer frequency, TF over GST control). Further, the binding signal with ETV2 is 1.08 fold enrichment (6-mer frequency, TF over GST control); with ELF3 it was 1.23 fold enrichment (6-mer frequency, TF over GST control); in the test with CRX, 1.15 fold enrichment (6-mer frequency, TF over GST control); with ETV1 it was 1.16 fold enrichment (6-mer frequency, TF over GST control); in the test with ERF it was 1.17 fold enrichment (6-mer frequency, TF over GST control); in the test with ETV3L, 1.22 fold enrichment (6-mer frequency, TF over GST control). Moreover, the binding signal with ETS2 is 1.2 fold enrichment (6-mer frequency, TF over GST control); in the test with SPDEF, 1.29 fold enrichment (6-mer frequency, TF over GST control); with ETV7, 1.3 fold enrichment (6-mer frequency, TF over GST control); with ELF5, 1.12 fold enrichment (6-mer frequency, TF over GST control); with ETV3 it was 1.2 fold enrichment (6-mer frequency, TF over GST control); in the test with ETV6, 1.12 fold enrichment (6-mer frequency, TF over GST control).
